These results are taken from PubChem BioAssay (NCI).

Molecules are shown by their SMILES. About 83,000 compounds went through this panel and 20% of them were active in at least one assay; those are over-represented in the sample as a whole.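 Results are percent growth after 48 hours of single-concentration exposure. 100 means growth as in untreated cells, lower positive values show inhibition; negative values down to -100 show cell death.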 Values without a mark were called inactive. Activity calls are given as the source filed them. How the source made its calls: active means growth percent below 10; inactive means the rest.

The first assay concerns SK-MEL-5 melanoma. Briefly: NCI-60 one-dose screen, 48 h (100 = growth as untreated, 0 = no growth, -100 = all killed). The settings on record: 10 µM unless noted.
On to `CC1=CNNc2c3ncnc-3ncn21`, for which the growth was 99.7%.

For `CCN(CC)c1cc(/C=C/c2ccc(OC)c(OC)c2)nc2cc(F)c(F)cc12`, the growth is 93.3%.

Take `CCCCCCCCCCCCOB(OCCCCCCCCCCCC)OCCCCCCCCCCCC`: the growth was 102%.

Take `c1ccn2nnnc2c1`: the growth is 103%.

In the case of `Nc1c(C(=O)Nc2c(Cl)cccc2Cl)sc2nc3c(cc12)CCCCC3`, the growth is 66.3%.

For the compound `COc1ccc(-n2c(C)cc(-c3ccccc3)c2C)cc1`, the growth was -3.53% (active).

For `COc1cc2c(cc1OC)C1(C)N(CC2)C(=O)OC1(C)C` (stereo not given), the growth is 99.6%.

On to `COc1ccc(/C=C/c2nc(N3CCOCC3)c3nc(Cl)c(Cl)cc3n2)cc1OC`, for which the growth was 103%.

`Cc1cccc(NC(=O)c2sc3nc4c(cc3c2N)CCCC4)c1`: the growth was 33.9%.

For `O=C(/C=C/c1ccccc1)n1c(-c2ccc(Cl)cc2)nc2ccccc21`, the growth is -70.6% (active).

Consider `COc1cc(Cn2c(-c3nonc3N)nc3ccccc32)ccc1C`, for which the growth was 19.1%.

Take `Clc1ccc(-c2nc(-c3ccco3)cn3ccnc23)cc1`: the growth was 58%.

As to `Oc1ccc(N=Cc2ccccc2)cc1`, the growth was 83.4%.

Regarding `CCCCCc1c(C)[nH]c(/C=c2\[nH]/c(=C3/C=c4ccccc4=N3)cc2OC)c1C`, the growth was -98.7% (active).

In the case of `COc1cc2nc(Cl)nc(NCCO)c2cc1OC`, the growth was 102%.

In the case of `CCC1CCc2nc3sc(C(=O)Nc4ccccc4C)c(N)c3cc2C1` (stereo not given), the growth was 26.6%.

For the compound `Cc1cc(Nc2nc(C(=O)Nc3ccccc3)nc3ccccc23)n[nH]1`, the growth is 59.2%.

Take `c1ccc2nc(-c3ccc4ccccc4n3)ccc2c1`: the growth is 88.9%.

As to `Clc1nc2ccccc2nc1CI`, the growth was 83%.

On to `Cc1cccc(NC(=O)c2sc3nc4c(cc3c2N)CCC4)c1C`, for which the growth is 24.4%.

Regarding `Clc1cccc(Cl)c1Cn1c(-c2cncs2)nc2ccccc21`, the growth was 58.9%.

On to `Clc1ccc(/C=C/c2nc(N3CCOCC3)c3nc(Cl)c(Cl)cc3n2)cc1`, for which the growth was 90.2%.

For the compound `Cc1cc(Nc2nc(-c3ccc(F)cc3)nc3ccccc23)n[nH]1`, the growth is 73.7%.

As for `COC(=O)[C@H]1[C@H](OC)[C@@H](OC(=O)/C=C/c2ccncc2)CC2CN3CCc4c([nH]c5cc(OC)ccc45)[C@@H]3C[C@@H]21` (stereo not given in full), the growth is 89.6%.

With `CN(C)c1ncc(-c2ccc(C(F)(F)F)cc2)c(NC2CCCCCC2)n1`, the growth is 39.6%.

`CC(=O)Nc1ccc(S(=O)(=O)N2C(=O)CCC2C(=O)Nc2ccccc2)cc1` (stereo not given): the growth is 20.2%.

The next assay concerns UACC-62 melanoma. Described as above. The settings on record: 10 µM unless noted.
In the case of `CC(=O)Nc1nc(C(=O)N2N=C(C)/C(=C/c3cccs3)C2=O)cs1`, the growth was 113%.

As to `CN1C(=O)[C@H]2c3c1cccc3[C@@]13NC(=O)O[C@H]1[C@H](CCC3(C)C)C2(C)C`, the growth is 85.4%.

Regarding `CC(=O)C1CCC(C)=CC1=O` (stereo not given), the growth was 101%.

Consider `COc1cccc(-n2cc(-c3nc(Cl)c4ccccc4n3)nn2)c1`, for which the growth was 97.4%.

Turning to `Nc1c(C(=O)Nc2cccc(Cl)c2Cl)sc2nc3c(cc12)C(=O)CCC3`, the growth was 64.6%.

On to `COc1cc(/C=C2\CCCC3=C2NC(C)=NC3c2cc(OC)c(OC)c(OC)c2)cc(OC)c1OC` (stereo not given), for which the growth is 9.03% (active).

With `O=c1[nH]c(-c2cn(-c3ccc(Cl)cc3)nn2)nc2ccccc12`, the growth is 60.9%.

For the compound `CC/C(=C(\c1ccc(O)cc1)c1ccc(OCCN(C)CCN(C)C(=O)CCC(=O)c2c(C)[nH]c(/C=C3\N=C(c4ccc[nH]4)C=C3OC)c2C)cc1)c1ccccc1`, the growth was 14.2%.

On to `Cc1cc(Nc2nc(-c3ccncc3)nc3ccccc23)n[nH]1`, for which the growth is 55.3%.

For the compound `COc1cc(C2C=C(C)N=C3SC=CN32)cc(OC)c1OC` (stereo not given), the growth was 107%.

As for `COC1=CC(c2ccc[nH]2)=N/C1=C\c1[nH]c(C)c(C(=O)CCC(=O)Oc2ccc3c(c2)CCC2C3CC[C@]3(C)[C@@H](O)CC[C@@H]23)c1C` (stereo not given in full), the growth was -41.8% (active).

On to `Cc1ccc(Cn2c(-c3nonc3N)nc3ccccc32)cc1`, for which the growth was 77.7%.

Consider `O=C(Nc1ccccc1)OCC1OCOC(COC(=O)Nc2ccccc2)C1OC(=O)Nc1ccccc1` (stereo not given), for which the growth was 73.1%.

As to `CC1=CNNc2c3ncnc-3ncn21`, the growth is 98.6%.

Turning to `CCN(CC)c1cc(/C=C/c2ccc(OC)c(OC)c2)nc2cc(F)c(F)cc12`, the growth was 10.4%.

In the case of `CCCCCCCCCCCCOB(OCCCCCCCCCCCC)OCCCCCCCCCCCC`, the growth is 104%.

As for `c1ccn2nnnc2c1`, the growth was 105%.

In the case of `Nc1c(C(=O)Nc2c(Cl)cccc2Cl)sc2nc3c(cc12)CCCCC3`, the growth was 29%.

With `COc1ccc(-n2c(C)cc(-c3ccccc3)c2C)cc1`, the growth was 52.2%.

In the case of `COc1cc2c(cc1OC)C1(C)N(CC2)C(=O)OC1(C)C` (stereo not given), the growth is 106%.

As for `COc1ccc(/C=C/c2nc(N3CCOCC3)c3nc(Cl)c(Cl)cc3n2)cc1OC`, the growth is 101%.

As to `Cc1cccc(NC(=O)c2sc3nc4c(cc3c2N)CCCC4)c1`, the growth is 26.5%.

For `O=C(/C=C/c1ccccc1)n1c(-c2ccc(Cl)cc2)nc2ccccc21`, the growth is -84.7% (active).

Consider `COc1cc(Cn2c(-c3nonc3N)nc3ccccc32)ccc1C`, for which the growth was 37.9%.

`Clc1ccc(-c2nc(-c3ccco3)cn3ccnc23)cc1`: the growth is 88%.

Take `Oc1ccc(N=Cc2ccccc2)cc1`: the growth is 97.5%.

As for `CCCCCc1c(C)[nH]c(/C=c2\[nH]/c(=C3/C=c4ccccc4=N3)cc2OC)c1C`, the growth is -78.9% (active).

As for `COc1cc2nc(Cl)nc(NCCO)c2cc1OC`, the growth is 108%.

Consider `CCC1CCc2nc3sc(C(=O)Nc4ccccc4C)c(N)c3cc2C1` (stereo not given), for which the growth was 33.2%.

As for `Cc1cc(Nc2nc(C(=O)Nc3ccccc3)nc3ccccc23)n[nH]1`, the growth is 59.9%.

Turning to `c1ccc2nc(-c3ccc4ccccc4n3)ccc2c1`, the growth was 97%.

In the case of `Clc1nc2ccccc2nc1CI`, the growth is 100%.

In the case of `Cc1cccc(NC(=O)c2sc3nc4c(cc3c2N)CCC4)c1C`, the growth is 28.7%.

Regarding `Clc1cccc(Cl)c1Cn1c(-c2cncs2)nc2ccccc21`, the growth is 61.2%.

As for `Clc1ccc(/C=C/c2nc(N3CCOCC3)c3nc(Cl)c(Cl)cc3n2)cc1`, the growth is 106%.

With `Cc1cc(Nc2nc(-c3ccc(F)cc3)nc3ccccc23)n[nH]1`, the growth was 40.8%.

For the compound `COC(=O)[C@H]1[C@H](OC)[C@@H](OC(=O)/C=C/c2ccncc2)CC2CN3CCc4c([nH]c5cc(OC)ccc45)[C@@H]3C[C@@H]21` (stereo not given in full), the growth was 43.8%.

Regarding `CN(C)c1ncc(-c2ccc(C(F)(F)F)cc2)c(NC2CCCCCC2)n1`, the growth was 31.4%.

Take `CC(=O)Nc1ccc(S(=O)(=O)N2C(=O)CCC2C(=O)Nc2ccccc2)cc1` (stereo not given): the growth was 11%.
